Data published in ChEMBL document CHEMBL4513216, “Probing the Open Global Health Chemical Diversity Library for Multistage-Active Starting Points for Next-Generation Antimalarials” (ACS Infect Dis, 2020).
About 8,600 (12%) of roughly 69,000 compounds showed an effect of 50% or more. The entries come from a sample that favours strong results as a whole.

system: Plasmodium berghei; experiment: Screen against P. berghei liver stage (PbLuc), transformed with Luciferase, at 10uM; type: functional, HepG2; conditions: tested at 10 uM

Row | Structure (SMILES) | INHIBITION
1 | COC1CN(C(=O)OCC(C)C)CCC(=O)N(C)c2ccccc21 (stereo not drawn) | 52.5%
2 | CN(C)CCCn1ccnc1C1CCCN(c2ncc(Cl)cc2F)C1 (stereo not drawn) | 17.5%
3 | CCn1c(Cn2cncn2)nnc1C1CCN(C2CCOCC2)CC1 | 15.7%
4 | O=C(CC1CCCC1)Nc1ccc(-n2cc(Br)cn2)nc1 | 24.8%
5 | Cc1nc2ccccc2nc1NCc1cccc(OCC2CCCO2)c1 (stereo not drawn) | 83.9%
6 | CC(C)c1ccc(C(N)c2cccs2)cc1 (stereo not drawn) | 75.6%
7 | Cc1ccc(CN2CCc3onc(C(=O)N4CCCC4)c3C2)o1 | 23.6%
8 | CNC(=O)[C@@H]1C[C@@H]2CCN(Cc3ccoc3)C[C@H]2O1 | 30.3%
9 | Cc1nn(C)c(N(C)C)c1CNCc1cccc(Br)c1 | -22.1%
10 | CC(C)c1ccc(/C=C/CC(=O)NC2CCN(C(N)=O)CC2)cc1 | 83.5%
11 | c1ccc(N2CC[C@H](OCC3CC3)[C@@H]2Cc2cccnc2)nc1 | 37.5%
12 | O=C1CNc2ncnc(Nc3cnn(Cc4cccc(F)c4)c3)c2N1 | -6.47%
13 | COCCN1CCCC(CN(C)c2nc3c(s2)c(C)nn3C)C1 (stereo not drawn) | 3.96%
14 | COCC(=O)N1CCC2(CC1)CN(c1ncccn1)CCO2 | 57.9%
15 | O=C(CN1C(=O)CCC1=O)N1CCOCC1 | 59.8%
16 | O=C(O)Cn1ccc(=O)c2ccc(Cl)cc21 | 11.1%
17 | Cc1noc([C@@H]2CC[C@@H]3[C@@H](CCN3S(=O)(=O)c3cccnc3)O2)n1 | -2.53%
18 | c1ccc(CCN2CCN(c3ncnc4[nH]ccc34)CC2)cc1 | 33%
19 | CN(C)c1nc2ncc(Cl)cc2cc1C#N | -8.35%
20 | O=C(NCC1CC1)[C@@H]1C[C@@H]2CCN(Cc3ccoc3)C[C@@H]2O1 | -10.3%
21 | CCNc1cc2c(nn1)CCN(C(=O)c1cccc3c1OCO3)C2 | -4.16%
22 | Cc1cc(NCc2ccc(S(N)(=O)=O)cc2)nc(C)n1 | 41.5%

Row | Structure (SMILES) | INHIBITION
23 | Cc1nn(C)cc1C(=O)N1CCCn2nc(CN3CC[C@H](F)C3)cc2C1 | 38.5%
24 | Cc1nc(C)n(CC2CN(CCOc3cccc(C#N)c3)CCO2)n1 (stereo not drawn) | -5.07%
25 | CN1CCOC(CNCc2c(Cl)nc3ccccn23)C1 (stereo not drawn) | -2.43%
26 | Nc1nc(NCCO)cc(N2CCc3c([nH]c4ccccc34)C2)n1 | 78.5%
27 | CCS(=O)(=O)N1CCc2ncnc(OC)c2CC1 | 79.2%
28 | O=C(c1cscn1)N1CCC2(CCCN(CCOc3ccccc3)C2)C1 (stereo not drawn) | -31.9%
29 | Cc1cccc(C(=O)N2CCCC(Cc3cncc4ccccc34)C2)n1 (stereo not drawn) | -22.6%
30 | COCC(=O)N1CCC2(CC(=O)N(c3cccc(F)c3)C2)C1 (stereo not drawn) | 63.1%
31 | Cc1csc(C(C)(C)NCC(=O)N(C)Cc2ccc(C)o2)n1 | 11.3%
32 | O=C1COC2(CCN(Cc3ccncc3)CC2)CN1c1ccccc1 | -27.4%
33 | Cc1cc(Br)ccc1C(=O)N(C)CCNS(C)(=O)=O | 35.9%
34 | CN(C)C(=O)Cn1cnc2c(Br)cccc2c1=O | -14.1%
35 | CC(OCC1CC1)C(=O)Nc1cccc(C(=O)Nc2ccccn2)c1 (stereo not drawn) | 36.5%
36 | COc1cc(C2SCC(=O)Nc3[nH]ncc32)cc2c1OCO2 (stereo not drawn) | 30.2%
37 | Cc1c[nH]c(CN2CCOC(c3ccc(Cl)c(Cl)c3)C2)c(C)c1=O (stereo not drawn) | 19.8%
38 | CCc1c(C)nc(-n2nc(-c3cccs3)cc2N)[nH]c1=O | -90.8%
39 | COc1cccc(C2c3c(n[nH]c3C)N=C3COC(=O)C32)c1O (stereo not drawn) | 48%
40 | Cn1cnnc1C1CCN(C(=O)COCc2ccccc2Cl)CC1 | 39.2%
41 | CC(C)n1cnnc1CN(C)Cc1cnc(-c2ccccn2)nc1 | -36.3%
42 | CCC(CO)NCc1ccc(-c2ccc(Cl)cc2)o1 (stereo not drawn) | 17.7%
43 | Cc1cnn(CC(=O)N2CCC(c3ccn4nccc4n3)CC2)c1 | 32.7%
44 | CSc1ccc(CNc2ccccc2CN2CCC(O)CC2)cc1 | -23.1%

Row | Structure (SMILES) | INHIBITION
45 | COc1cc(OC)cc(-c2noc(CC(N)c3ccccc3)n2)c1 (stereo not drawn) | 36.3%
46 | COc1ccc(CN2C[C@@H]3COC[C@@H](CC(=O)N4CCCC4)[C@@H]3C2)cc1 | -26.5%
47 | CC(c1cccnc1)N(C)Cc1ccccn1 (stereo not drawn) | 70.4%
48 | COCCN(C)C[C@@H]1CCC[C@@H]2CN(c3ncccn3)C[C@@H]21 | 26%
49 | CCN1CCN(C(C)(C)CNc2nc(C)cc(C3CCC3)n2)CC1 | 9.52%
50 | Cc1cccc(CO[C@@H]2CC[C@H]3[C@H]2OCCN3Cc2ccoc2)n1 | 67.5%
51 | Cc1cncnc1C1CCN(CCO)CC1 | -20.6%
52 | Cc1ccc(CC2COCCN(Cc3ccccc3)C2)nc1 (stereo not drawn) | 35%
53 | CC(C)[C@H]1CN(Cc2nccn2C)C[C@@H]1NC(=O)COCC(N)=O | 44.9%
54 | CC(C)CN1CCC2(COCc3cnc(-c4ccccc4)nc32)C1 (stereo not drawn) | 69.3%
55 | CCc1nc(CN2CCN(CC(O)c3ccccc3)CC2)no1 (stereo not drawn) | 42%
56 | O=C(Nc1nc2c(s1)CNCC2)C1CC1 | 52.7%
57 | CCC(NC(=O)C1CCN(S(C)(=O)=O)CC1)c1ccc(OC)c(C)c1 (stereo not drawn) | 23.5%
58 | O=C1NC[C@H]2CN(Cc3ccnc4ccccc34)CCN12 | -12.1%
59 | CC(c1ccc(Cl)cc1)N1CCN(CCCS(C)(=O)=O)CC1 (stereo not drawn) | -5.1%
60 | CN(CCCc1cnn(C)c1)Cc1cc2n(n1)CCNC2 | 52.6%
61 | Cn1cccc1C(=O)N1CCCCC1c1[nH]ncc1S(C)(=O)=O (stereo not drawn) | 4.08%
62 | CCc1onc(C)c1C(=O)N1CCN(c2ncc3c(n2)CCOC3)CC1 | 17.05%
63 | Cn1[nH]c(C2CC2)c(-c2ccc3c(c2)OCO3)c1=N | 16.5%
64 | CCC(=O)N1CCC(c2nc3c(c(NC)n2)CN(C)CC3)C1 (stereo not drawn) | -22.6%
65 | Cc1nc(CO[C@H]2CN(C(=O)c3cccnc3)[C@@H]3COC[C@H]23)cs1 | 51.2%
66 | O=C(Nc1cnn(-c2ccccc2Cl)c1)NC1CCC(O)CC1 (stereo not drawn) | -66.7%

Row | Structure (SMILES) | INHIBITION
67 | Cc1ccc(CN2CCOC3(CCN(C(=O)C4CCOC4)CC3)C2)cc1 (stereo not drawn) | 39.3%
68 | O=C([C@H]1COC[C@H]2CN(c3ncc(F)cn3)C[C@H]21)N1CCOCC1 | -0.554%
69 | Cn1cnc2c(N3CCCC3)nc(C3CCN(CC4CC4)CC3)cc21 | -14.4%
70 | N#Cc1cc(F)ccc1Cn1cnc(C2CCC2)cc1=O | 26.6%
71 | CN(C)c1ccccc1C(=O)N1CCCC(c2cccc(C(=O)O)c2)C1 (stereo not drawn) | 33.4%
72 | CSc1ncccc1C(=O)N(CCO)Cc1ccccc1 | 21.4%
73 | CN(C)C(=O)c1cc(-c2ccc(S(C)(=O)=O)cc2)c2cnn(C)c2n1 | 25.9%
74 | O=C(c1ccncc1F)N1CC[C@@H]2OC(COCC3CC3)CC[C@@H]21 (stereo partly drawn) | 14.5%
75 | COc1ccccc1OCCCN1CC=C(c2cnn(C)c2)CC1 | 30.1%
76 | COC(=O)c1ncccc1N1CCCC1 | -0.71%
77 | COCCNC(=O)NC1CCN(c2cnn(C)c2)C1 (stereo not drawn) | 16%
78 | O=C(NCCN1CCNC1=O)c1cc(-c2ccc(O)cc2)n[nH]1 | 10.7%
79 | Cc1nc(CN2C[C@@H]3COC[C@]3(COCC(=O)N(C)C)C2)cs1 | 43.1%
80 | Cc1cc(SC(C)(C)C)ccc1NC(C)C(=O)NC(N)=O (stereo not drawn) | 65.7%
81 | COc1c(C2CCCN2CC(=O)Nc2cc(C)nn2C)c(C)nn1C (stereo not drawn) | 23.5%
82 | CN(C)C(=O)[C@@H]1CCO[C@@H]2CCN(CCOCc3ccccc3)C[C@H]21 | 43.1%
83 | NC(=O)c1ccc2c(c1)nc1n2CCN(Cc2ccccc2)C1 | 16.6%
84 | CNC(=O)c1cc(C)n(-c2ccccc2)n1 | 36.2%
85 | CC(C)C(NC(=O)Cn1ccc(=O)n(C)c1=O)c1ccc(F)cc1 (stereo not drawn) | 53.8%
86 | CNC(=O)[C@H]1C[C@@H]2CCN(Cc3ccc4c(c3)OCO4)C[C@@H]2O1 | -9.18%
87 | Cc1nc(C2CCCNC2)cc(N(C)CCc2ccccc2)n1 (stereo not drawn) | -16.5%
88 | Cc1ncsc1-c1ccn(CC(=O)Nc2cnn(C)n2)n1 | 85.7%

Row | Structure (SMILES) | INHIBITION
89 | c1ccc(OCc2cscn2)c(CNC2CCc3ncnn3C2)c1 (stereo not drawn) | 3.1%
90 | O=C(NCCN1CCCCC1=O)C1CCC(=O)N(C2CCCC2)C1 (stereo not drawn) | 55.6%
91 | COc1ncccc1CNCc1c(C(C)C)nn(C)c1Cl | 21.7%
92 | O=C(CO)N1CC2(CCN(c3ccccc3)C2)C1 | -34.6%
93 | CN(C)S(=O)(=O)N1CCC(c2c(C(N)=O)sc3ccccc23)C1 (stereo not drawn) | -11.4%
94 | CC(C)C[C@H](NC(=O)Nc1ccc(F)c(Cl)c1)C(=O)O | 47.1%
95 | Cc1ccccc1CN(Cc1ccc(S(C)(=O)=O)cc1)CC(C)C | 78.9%
96 | CN(C)c1ncc(I)c(C2CCCN2S(C)(=O)=O)n1 (stereo not drawn) | 7.19%
97 | Cc1ccc(CNCC2CNc3cc(C)nn3C2)cn1 (stereo not drawn) | 33.35%
98 | CCN(CC)C(=O)CSc1nc2cc(C)nc-2c(O)n1Cc1ccco1 | 26.7%
99 | O=C(CC1Cn2ncnc2NC1=O)Nc1ccc(F)c(F)c1 (stereo not drawn) | 26.7%
100 | CN1CCN(C(=O)c2n[nH]c3c2CN(C2CCOC2)CC3)CC1 (stereo not drawn) | 22.3%
101 | CC(C(N)=O)n1nc(-c2cccs2)cc(N)c1=O (stereo not drawn) | 17.4%
102 | O=C(C1CCN(c2snc3ccccc23)CC1)N1CCCCCC1 | 36.2%
103 | Fc1cnc(N2CCn3cc(CNc4ccccn4)nc3C2)nc1 | 47.2%
104 | Nc1nc2c(c(N3CCSCC3)n1)CCN(Cc1ccccn1)CC2 | 66.5%
105 | O=C1COC2(CCN(c3ccccn3)CC2)CN1 | -23.3%
106 | COCCN1CC[C@H]2CN(Cc3ccc(C)s3)C[C@@H]2C1=O | -75%
107 | CCc1nnc(C(C)N2CCN(CCC(C)(C)C)CC2)o1 (stereo not drawn) | 62.4%
108 | N[C@H]1CN(S(=O)(=O)Cc2ccccc2)C[C@@H]1C1CC1 | -28.7%
